Data from PubChem BioAssay AID624305 (National Center for Advancing Translational Sciences (NCATS), 2012).
Records with an inconclusive call do not appear. Active and inactive are the calls of the source. Calls follow the shape of the dose curve; as a rule, active = well fitted activation curve with a large enough effect; inconclusive = small, poorly fitted or top-dose-only effect; inactive = no such curve, though single readings can be large or run the other way.

experiment: qHTS assay for re-activators of p53 using a Luc reporter: Hit Validation; conditions: p53-responsive luciferase reporter cells, luminescence, H1299 line expressing heat-sensitive Ala138Val p53; series mostly up to 46.1 µM; also: nearly all actives have a fitted effect of over 75% in size
How it was run: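 H1299 (p53-null) cells stably carrying p53-A138V and a BP100-luciferase reporter, 1000 cells/well, treated 24 h at 37 deg C. Compounds at several concentrations, 1:5 dilution; nocodazole control; luminescence read after 10 min with detection reagent.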
Potency is read from the fitted curve at half-maximal effect.

| SMILES | Potency |
| --- | --- |
| COc1ccc(CCC(C)NCC(C)c2ccccc2)cc1 (stereo not drawn) | inactive |
| O=[N+]([O-])c1ccc(NC(=S)NCCc2ccc(F)cc2)cc1 | inactive |
| CCCCC(=O)NC(c1ccc(Cl)cc1Cl)c1ccc2cccnc2c1O (stereo not drawn) | 20600 nM (active) |
| Cc1cc(C)c2nc(NNC(=O)c3ccc(S(=O)(=O)N4CCCC(C)C4)cc3)sc2c1 (stereo not drawn) | inactive |
| CCOc1ccc(N/C=C/C(=O)c2ccccc2)c([N+](=O)[O-])c1 | 461 nM (active) |
| CCCCC(=O)N1CCCC(C)C1 (stereo not drawn) | inactive |
| CCN(CC)C(=O)CNC(=S)N(CCCN1CCOCC1)Cc1cccs1 | inactive |
| O=C(CC1NC2CCCCC2NC1=O)Nc1ccc2c(c1)OCO2 (stereo not drawn) | inactive |
| O=C(Nc1nc(-c2cccs2)cs1)c1ccc([N+](=O)[O-])o1 | 20600 nM (active) |
| O=C(CC(Nc1ccc(F)cc1)C(=O)OCC(=O)c1cccs1)c1ccccc1 (stereo not drawn) | inactive |
| CCOC(=O)c1c(C)[nH]c(C(=O)OCCOc2ccccc2C)c1C | 1300 nM (active) |
| CC1(C)Oc2ccc(NC(=O)C3COc4ccccc4O3)cc2O1 (stereo not drawn) | 1300 nM (active) |
| OCc1cc(Br)ccc1OCc1nc2ccccc2s1 | 2910 nM (active) |
| NNC(=O)c1cccc(O)c1 | inactive |
| Cc1ccc(C)n1-c1cccc(NC(=O)c2ccccc2)c1 | inactive |
| Cc1ccnc(NC(=O)c2sc3cc(Cl)ccc3c2Cl)c1 | 2910 nM (active) |
| O=C(COC(=O)c1ccc(F)cc1)NC1CC1 | inactive |
| Cc1c(C(=O)N2CCc3ccccc32)oc2c1C(=O)CC(C)(C)C2 | 4110 nM (active) |
| c1ccc(-c2ccc(-c3ccccn3)nn2)nc1 | 82 nM (active) |

| SMILES | Potency |
| --- | --- |
| COc1ccc(-c2cc(=O)c3ccccc3s2)cc1 | 4110 nM (active) |
| Cc1cccc(-n2c(C)cc(C(=O)NC3CCCCC3)c2C)c1 | 7310 nM (active) |
| O=C(Nc1ncc(Cc2ccccc2)s1)c1cccs1 | 2590 nM (active) |
| COc1ccc2oc(C(=O)Nc3nc(C)cs3)c(C)c2c1 | 1840 nM (active) |
| COc1ccc(-c2nnc(SCC(=O)/C(C#N)=C(\C)N)o2)cc1 | 326 nM (active) |
| COc1ccc(C(=O)O/N=C(\N)c2ccccc2)c(OC)c1 | 366 nM (active) |
| Cc1ccc(C(=O)CC(Nc2ccc(F)cc2)c2ccccc2)cc1 (stereo not drawn) | inactive |
| COc1ccc2cc(C3(C)NC(=O)N(CC(=O)Nc4c(C)n(C)n(-c5ccccc5)c4=O)C3=O)ccc2c1 (stereo not drawn) | inactive |
| O=C(c1cccs1)c1coc2ccc(O)cc12 | 16400 nM (active) |
| Cc1ccc(NC(CC(=O)c2ccccc2)c2ccc(F)cc2)cc1 (stereo not drawn) | inactive |
| Clc1ccc(-c2nnc(N3CCCC3)nn2)cc1 | 731 nM (active) |
| Cc1csc(NC(=O)CSc2nnc(-c3cccs3)n2C)n1 | inactive |
| O=C(COC(=O)CNC(=O)c1ccc([N+](=O)[O-])o1)Nc1ncc(C(F)(F)F)cc1Cl | inactive |
| COCc1[nH]nc2c1C(c1cccc(OC)c1)C(C#N)=C(N)O2 (stereo not drawn) | inactive |
| Cc1occc1C(=O)NNC(=S)Nc1ccccc1C(F)(F)F | 13000 nM (active) |
| COc1ccc(NC(=O)CN(C)CC(=O)Nc2ccccc2SC)cc1 | inactive |
| CC(=O)/C=C(\C)Nc1ccc(-c2cnc(-c3ccccc3)o2)cc1 | 2590 nM (active) |
| CCc1cc2c(=O)c(-c3ccc4c(c3)OCCO4)coc2cc1OS(C)(=O)=O | 4610 nM (active) |
| Cc1ccc2nc(C(F)(F)F)c(C#N)c(N)c2c1 | inactive |
